Data: PubChem BioAssay AID1745850 (National Center for Advancing Translational Sciences (NCATS), 2022)
Among all 2,100 compounds or so, about 260 (12%) were called active. Not shown: some 58% with an inconclusive outcome. This is one part of the list. A number with no mark means an inactive call. Calls follow the shape of the dose curve; as a rule, active = well fitted cell-killing curve with a large enough effect; inconclusive = small, poorly fitted or top-dose-only effect, or effect the other way; inactive = flat fitted curve, though single readings scatter.

Test: Viability Counterscreen for Confirmatory qHTS for Inhibitors of ATXN expression; also: nearly all actives have a fitted effect of over 50% in size
Details: HEK-293 ATXN2-luc cells viability, CellTiter-Fluor, 24 h; activity change, negative = cytotoxicity: at the top concentration
Excerpt: PI: Daniel Scoles Ph.D. University of Utah School of Medicine, Salt Lake City, Utah MLPCN Grant: NS073009 Spinocerebellar ataxia type 2 (SCA2) is a multisystem neurodegenerative disease caused by a dominantly acting mutation leading to expansion of a polyQ domain in the ataxin-2 protein (ATXN2). SCA2 patients develop progressive ataxia and later lose function in other neuronal systems. Prominent parkinsonian signs develop in some patients. Like many neurodegenerative disorders, no symptomatic or disease-modifying treatments are known. The primary objective of the proposed research is to identify compounds inhibiting ATXN2 expression and to test them for efficacy in SCA2 mouse models. We have developed a cell-based assay paired with an in vivo mouse model using identical luciferase expression constructs. This approach takes advantage of an ATXN2-luciferase transgene, with the luciferase gene flanked by the upstream and downstream portions of the ATXN2 gene. Here we describe a 5-7 dose quantitative high thoroughput screen (qHTS) for compounds lowering ATXN2 expression. We screened the NIH Molecular Libraries Small Molecule Repository (MLSMR) and NCGC's mechanistically annotated (MIPE) and drug repurposing (NPC) collections of compounds for lowering expression of an ATXN2-luciferase reporter in HEK-293 cells. The assay is a multiplexed cell viability assay to ensure target reduction in the absence of cytotoxicity. Secondary qHTS assays included a CMV-luciferase reporter expressed in HEK-293 cells as well as a biochemical assay using recombinant luciferase to detect inhibitors of the reporter enzyme. Compounds that inhibit ATXN2 expression but is not cytotoxic were selected for confirmatory and secondary screens.
PROTOCOL TABLE (as described by Inglese J, Shamu CE and Guy RK. 2007) SEQUENCE No. (e.g., 1, 2, 3, etc.); […] (e.g., Cells, Incubation, Reagent, etc.); VALUE; DESCRIPTION. 1; Cells; 4 uL; white, solid bottom, 1536-well Greiner assay plate. 2; Incubation; 2 hr; 37 degree C in 5% humidified CO2. 3; Compounds; 23 nL; Kalypsis pintool (Wako USA) equipped with a 1536-well pin head. 4; Incubation; 24 hr; 37 degree C in 5% humidified CO2. 5; Reagent; 1 uL; Gly-Phe-7-Amino-4-trifluoromethylcoumarin. 6; Incubation; 30 min; 37 degree C in 5% humidified CO2. 7; Detection; Fluorescence; ViewLux plate reader (PerkinElmer). 8; Reagent; 3 uL; SteadyGlo luciferase solution (Promega). 9; Incubation; 5 min; room temperature. 10; Detection; Luminescence; ViewLux plate reader (PerkinElmer). NOTES (numbers refer to Sequence numbers above) 1. S2 cells expressing ATXN2-luciferase reporter were suspended in phenol-red free DMEM and dispensed in assay plates using a Multidrop Combi dispenser (Thermo Fisher Scientific). Wells containing medium only were plated on each plate, and values were used to normalize (100% inhibition) in the luciferase and CellTiter-Fluor assays. 2. Assay plates were incubated. Evaporation was prevented by covering assay plates with metal lids containing holes to allow gas diffusion. 3. Compounds were added in a dose response manner with the final concentrations of 57, 11.4, 2.28, 0.46, 0.091, 0.018, 0.0037 uM. Vehicle-only plates, with DMSO being pin-transferred to columns 5-48, were inserted uniformly at the beginning and the end of each library to monitor and record any shifts in assay performance. 5. 125 uM Gly-Phe-7-Amino-4-trifluoromethylcoumarin (MP Biomedicals) working concentration was used at a final concentration of 25 uM. 7. To assess cell viability; the assay plates were read using the ViewLux high-throughput CCD imager (PerkinElmer), wherein single end-point fluorescence measurement was acquired (excitation 405/10; emission 540/25 nm). 8. Detection reagent SteadyGlo Luciferase (Promega) was added to the assay plate. 10. Luminescence is then measured on the ViewLux imager equipped with a clear emission filter using a 2 sec exposure. […]
Potency is read from the fitted curve at half-maximal effect.

Row | SMILES | activity change, negative = cytotoxicity | Potency
1 | O=C1c2cccc3cc([N+](=O)[O-])cc(c23)C(=O)N1CCN1CCCC1 |  | 3.16 µM (active)
2 | CCCCCc1ccc(OCCC[n+]2ccccc2)c(CCCCC)c1 |  | 20 µM (active)
3 | CCc1c(C)nc2ncnn2c1N1CCC(C(=O)Nc2ccc(C)cc2)CC1 | -16.8% [at 57.5 µM] | 
4 | FC(F)(F)c1cc(-c2ccccn2)nc2cc(-c3ccccc3)nn12 | -8.59% [at 57.5 µM] | 
5 | CCn1c2ccccc2c2cc(NC(=O)COC(=O)Cc3cn4ccsc4n3)ccc21 | -4.46% | 
6 | N#CCc1nc2ccccc2c(=O)[nH]1 | -3.15% [at 57.5 µM] | 
7 | Cc1ccc(Cn2ncc3c(NN)ncnc32)cc1 | -26.4% [at 57.5 µM] | 
8 | O=[N+]([O-])c1ccc(O)c(/C=N/Nc2ncnc3c2cnn3-c2ccccc2)c1 |  | 12.6 µM (active)
9 | CCc1cc2c(=O)c(-c3cnn(-c4ccccc4)c3)coc2c(CN2CCOCC2)c1O | -10.7% | 
10 | CN1CCC2(CC1)N=C(c1ccc(F)cc1)C(=S)N2C(=O)c1ccc(C(C)(C)C)cc1 | -27.6% [at 57.5 µM] | 
11 | COc1ccc(C(=O)/C=C/c2cccc(OCc3ccccc3)c2)cc1CSCC(=O)O | -25.6% | 
12 | C/C(=N\NC(=O)c1cc(-c2cccnc2)nc2ccccc12)c1ccc(O)cc1O |  | 11.2 µM (active)
13 | Cc1ccc(C)c(OCCCC(=O)Nc2nccs2)c1 | -9.55% [at 57.5 µM] | 
14 | COc1nn(-c2ccccc2)c(=O)c(Cl)c1Cl |  | 2.82 µM (active)
15 | Cc1ccc(-c2c(C#N)c(N)n3c(nc4ccccc43)c2C#N)cc1 | -27.3% [at 57.5 µM] | 
16 | C/C(=N\NC(=O)C12CCC(C)(C(=O)O1)C2(C)C)c1ccccc1O (centres undefined) | -16.2% | 
17 | COc1ccc(C)cc1NC(=O)C(Sc1nnc(-c2ccncc2)n1-c1ccc(Cl)cc1)c1ccccc1 (centres undefined) | -12.9% | 
18 | Cn1c(CO)cnc1S(=O)(=O)Cc1ccc([N+](=O)[O-])cc1 | -12.7% [at 57.5 µM] | 
19 | COC(=O)c1ccsc1NC(=O)CN1CCN(Cc2ccc3c(c2)OCO3)CC1 | -20.4% [at 57.5 µM] | 
20 | Cc1cccn2c(=O)c3cc(C(=O)NCCc4ccccc4)c(=N)n(CCCn4ccnc4)c3nc12 | -17.2% [at 57.5 µM] | 
21 | Cc1cc(C(=O)CN2C(=O)c3ccccc3S2(=O)=O)c(C)n1CC1CCCO1 (centres undefined) | -6.33% [at 57.5 µM] | 
22 | O=C(NC(c1ccc(Cl)cc1)c1cc(Cl)c2cccnc2c1O)c1cccnc1 (centres undefined) |  | 12.6 µM (active)
23 | Cc1cc(C)nc(NNS(=O)(=O)c2ccc(F)c(Cl)c2)n1 | -5.02% | 
24 | O=S(=O)([N-]c1nc2ccccc2nc1-[n+]1ccc(Cc2ccccc2)cc1)c1ccc(Br)s1 |  | 7.94 µM (active)
25 | O=C(N/N=C\c1cc(Cl)ccc1O)c1ccc(S(=O)(=O)N2CCCCC2)cc1 | 7.63% | 

Row | SMILES | activity change, negative = cytotoxicity | Potency
26 | O=C(/C=C/c1ccccc1)c1cc(Br)ccc(=O)c1O |  | 22.4 µM (active)
27 | Cc1ccc(C(=O)NC(C)CCc2ccccc2)cc1S(=O)(=O)N1CCOCC1 (centres undefined) | -26% [at 57.5 µM] | 
28 | Cc1noc(C)c1CSCC(=O)Nc1nc(-c2ccc(F)c(F)c2)cs1 |  | 28.2 µM (active)
29 | CCOc1ccccc1NC(=O)N1CCC(c2nc3ccccc3[nH]2)CC1 | -18.1% | 
30 | CC(C)[C@@H]1CC[C@@H](C)C[C@H]1OC(=O)C[n+]1cc(-c2ccc(Cl)cc2)n2c1CCCCC2 |  | 22.4 µM (active)
31 | Cc1nc(SCc2ccc(C(=O)O)cc2)nc2c1CCCC2 | -2.72% | 
32 | Cc1onc(-c2c(F)cccc2Cl)c1C(=O)Nc1nnc(C(F)(F)F)s1 | -24.9% | 
33 | C=CCN1C=CC(=O)[C@@H](OC(=O)Nc2ccc(Br)cc2)[C@H]1c1ccccc1Br | -15.2% | 
34 | COc1ccc(CCCNC(=O)C2Cc3c(-c4cccc(NC(C)=O)c4)ccnc3O2)cc1 (centres undefined) | -26.2% | 
35 | Cc1ccc(-c2nnc(N3CCC(C)CC3)c3ccccc23)cc1C | -27.5% | 
36 | CCCC(=O)N1CCCC(c2cc(C(=O)Nc3ccccc3)no2)C1 (centres undefined) | -12.5% [at 57.5 µM] | 
37 | O=C(CSc1nc2ncc(Cl)cc2[nH]1)Nc1cccc(F)c1 | -14% [at 57.5 µM] | 
38 | O=C(CNC(=O)c1ccccc1Br)N/N=C/c1cc(Br)ccc1O | -2.53% | 
39 | O=c1c2c(nc3c(-c4ccc(Cl)cc4)c[nH]n13)CCC2 | -24.2% | 
40 | CCOc1ccc(C(=O)Nc2ccc(Cc3ccncc3)cc2)cc1Br | -20.8% [at 57.5 µM] | 
41 | COC(=O)N/N=C/c1cn(CC(C)COc2ccccc2)c2ccccc12 (centres undefined) | -29.4% [at 57.5 µM] | 
42 | CC1CCN(Cc2c(C(=O)N/N=C/c3cc(Br)ccc3O)nnn2-c2nonc2N)CC1 | -17% | 
43 | CN1CCN(c2ccc(-c3cc(NC=O)c4ncc(-c5ccc(F)c(Cl)c5)n4c3)cc2)CC1 |  | 25.1 µM (active)
44 | O=C(CSc1nnc(-c2ccccc2)o1)Nc1ccccc1F | -3.09% | 
45 | Cc1cc(C(=O)CN2C(=O)c3ccccc3S2(=O)=O)c(C)n1C(C)C | 4.42% | 
46 | CC(=O)c1ccc(N2CCc3ccccc3C2)c([N+](=O)[O-])c1 | -27.8% [at 57.5 µM] | 
47 | Cn1nnnc1Sc1ncnc2scc(-c3ccc[nH]3)c12 |  | 12.6 µM (active)
48 | C=CCc1ccccc1OCC(O)CN1CCN(CCN2C(=O)c3cccc4cccc(c34)C2=O)CC1 (centres undefined) |  | 31.6 µM (active)
49 | O=C(NCc1ccccc1Cl)C1CCCN(C(=O)Nc2ccc(F)cc2)C1 (centres undefined) | -23% [at 57.5 µM] | 
